Measured values taken from the antibiotic and cytotoxicity screens of Wong et al. (2023).
Hit rate of the full screen: of about 39,000 compounds, about 500 (1.3%) were called active. The sample as a whole holds a higher share of actives than the screen did.

Tested on: S. aureus RN4220
Assay: growth inhibition call (relative growth <= 0.2)
Conditions: 50 µM

SMILES | growth inhibition call
COc1ccc(NC(=O)N(C)C[C@H]2Oc3ncc(C#C[C@@H](C)O)cc3C(=O)N([C@@H](C)CO)C[C@H]2C)cc1 | inactive
O=C1OCCN/C1=C/C(=O)c1ccccc1 | inactive
O=C(C[C@@H]1CC[C@@H]2[C@H](COC[C@@H](O)CN2C(=O)Nc2ccc(Cl)c(Cl)c2)O1)NCc1ccc(Cl)c(Cl)c1 | inactive
C[C@@H]1CN([C@@H](C)CO)C(=O)c2cc(NC(=O)Cc3ccccc3)ccc2O[C@@H](C)CCCCO[C@H]1CN(C)C(=O)Nc1cccc2ccccc12 | inactive
C[C@H]1CCCCO[C@H](CN(C)C(=O)CCC(F)(F)F)[C@@H](C)CN([C@@H](C)CO)C(=O)c2cc(NC(=O)Cc3ccccc3)ccc2O1 | inactive
C[C@@H]1CN([C@H](C)CO)C(=O)c2cccc(NC(=O)Nc3ccc(F)cc3)c2O[C@H]1CN(C)Cc1ccc(Oc2ccccc2)cc1 | inactive
COc1ccc(S(=O)(=O)N(C)C[C@H]2OCCCC[C@H](C)Oc3ccc(NS(C)(=O)=O)cc3C(=O)N([C@H](C)CO)C[C@H]2C)cc1 | inactive
COc1cccc(OC)c1C(=O)NC1C(=O)N2C1SC(C)(C)C2C(=O)[O-].[Na+] (stereo not drawn) | active
COCCOC(=O)N1C(=O)[C@@]2(c3cc(C#Cc4ccc(OC)cc4)ccc31)[C@H](C(=O)N1CCc3cc(OC)c(OC)cc3C1)[C@H]1C(=O)O[C@H](c3ccccc3)[C@H](c3ccccc3)N1[C@@H]2c1ccc(O)cc1 | inactive
CC1(C)C(C(=O)O)N2C(=O)CC2S1(=O)=O (stereo not drawn) | inactive
C[n+]1ccn(C[C@@]2(C)[C@H](C(=O)O)N3C(=O)C[C@H]3S2(=O)=O)n1 | active
CO[C@H](CN(C)C(=O)Nc1ccc(C(F)(F)F)cc1)[C@H](C)CN(Cc1ccccc1Cl)[C@H](C)CO | inactive
COc1ccc(S(=O)(=O)N(C)C[C@@H]2OCCCC[C@@H](C)Oc3ccc(NC(=O)Nc4c(C)noc4C)cc3C(=O)N([C@H](C)CO)C[C@H]2C)cc1 | inactive
CC(C)NC(=O)N(C)C[C@@H]1Oc2cc(C#Cc3ccc(F)cc3)ccc2S(=O)(=O)N([C@H](C)CO)C[C@H]1C | inactive
CS(=O)(=O)CCOC(=O)C1=CC(CCCO)=C[C@@H](c2ccc(CN3CCCC3)cc2)N(Cc2sc3ccccc3c2Cl)C=C1C(=O)OCCS(C)(=O)=O | active
COC(=O)CCCCCCC(=O)Nc1ccc(NC(=O)CCCC[P+](c2ccccc2)(c2ccccc2)c2ccccc2)cc1 | active
O=C(C[C@H]1CC[C@H]2[C@@H](COC[C@H](O)CN2S(=O)(=O)c2ccccc2)O1)N1CCOCC1 | inactive
C[C@H](CO)N1C[C@H](C)[C@H](CN(C)Cc2ccncc2)Oc2ccc(NC(=O)Nc3cccc4ccccc34)cc2CC1=O | inactive
C[C@@H]1CN([C@H](C)CO)S(=O)(=O)c2ccc(-c3cccnc3)cc2O[C@@H]1CN(C)C(=O)c1ccc2c(c1)OCO2 | inactive
C[C@@H]1CN([C@@H](C)CO)C(=O)c2cc(NC(=O)Nc3ccc(F)cc3)ccc2O[C@@H](C)CCCCO[C@@H]1CN(C)Cc1ccccc1 | inactive
CCC(C)C1OC2(C=CC1C)CC1CC(CC=C(C)C(OC3CC(OC)C(OC4CC(OC)C(NC(C)=O)C(C)O4)C(C)O3)C(C)C=CC=C3COC4C(O)C(C)=CC(C(=O)O1)C34O)O2 (stereo not drawn) | inactive
C[C@@H]1CN([C@@H](C)CO)C(=O)c2cc(NC(=O)Nc3ccc(C(F)(F)F)cc3)ccc2O[C@@H]1CN(C)Cc1ccccc1 | inactive
COCC#Cc1ccc2c(c1)O[C@@H](CN(C)S(=O)(=O)c1ccc(OC)cc1)[C@@H](C)CN([C@H](C)CO)S2(=O)=O | inactive

SMILES | growth inhibition call
C[C@@H]1CCCCO[C@H](CN(C)C(=O)Nc2cccc3ccccc23)[C@H](C)CN([C@@H](C)CO)C(=O)c2cc(N(C)C)ccc2O1 | inactive
C[C@@H]1CN([C@H](C)CO)C(=O)Cc2cc(NS(=O)(=O)c3cn(C)cn3)ccc2O[C@H]1CN(C)S(C)(=O)=O | inactive
C[C@@H]1CCCCO[C@H](CN(C)C(=O)CCCN(C)C)[C@@H](C)CN([C@H](C)CO)C(=O)c2cc(N(C)C)ccc2O1 | inactive
CC(=O)Oc1cc2c(c(C)c1OC(C)=O)CC=C1[C@@]2(C)CC[C@@]2(C)[C@H]3C[C@](C)(C(=O)O)CC[C@]3(C)CC[C@]12C | active
CCCCOC(=O)[C@@H](N)CCC(=O)O | inactive
C[C@H]1O[C@@H](OC[C@H]2O[C@@H](OC[C@]3(C)[C@H]4CC[C@@]5(C)[C@H](CC[C@H]6C7=CC(C)(C)CC[C@]7(C(=O)O)CC[C@@]65C)[C@@]4(C)CC[C@@H]3O)[C@@H](O)[C@@H](O)[C@@H]2O)[C@@H](O)[C@@H](O)[C@@H]1O | inactive
CC(C)[Si](C#CCCCC#N)(O[C@H](c1ccccc1)c1cn(Cc2cccc(Cl)c2)nn1)C(C)C | active
CC(C)(C)C(=O)C[n+]1ccc(C(N)=O)cc1 | inactive
Cn1cnc(CCNC(=O)C[C@H]2CC[C@@H]3[C@H](COC[C@H](O)CN3C(=O)Nc3ccc(C(F)(F)F)cc3)O2)c1 | active
C[C@@H]1CN([C@@H](C)CO)C(=O)c2cc(NC(=O)Nc3ccc(C(F)(F)F)cc3)ccc2O[C@@H](C)CCCCO[C@H]1CN(C)Cc1ccc(C(=O)O)cc1 | inactive
Cc1noc(C)c1NC(=O)N(C)C[C@@H]1Oc2ccc(NC(=O)C3CC3)cc2CC(=O)N([C@H](C)CO)C[C@H]1C | inactive
C[C@H]1CN([C@@H](C)CO)C(=O)c2ccccc2-c2ccccc2CO[C@H]1CN(C)Cc1ccccc1C(F)(F)F | inactive
C[C@H]1CN([C@@H](C)CO)C(=O)c2cc(NC(=O)Nc3cccc4ccccc34)ccc2O[C@@H]1CN(C)Cc1ccc(-c2ccccc2)cc1 | inactive
CO[C@@H]1CN(C)C(=O)c2ccc(NC(=O)C3CC3)cc2OC[C@H](C)N(C(=O)CN2CCOCC2)C[C@H]1C | inactive
COc1ccc(NC(=O)N(C)C[C@@H]2Oc3c(NC(=O)Nc4ccc(C(F)(F)F)cc4)cccc3C(=O)N([C@@H](C)CO)C[C@@H]2C)cc1 | active
CC(=O)O[C@@H]1CC[C@@]2(C)[C@@H](CC[C@]3(C)[C@@H]2C(=O)C=C2[C@@H]4[C@@H](C)[C@H](C)CC[C@]4(C)CC[C@]23C)[C@@]1(C)C(=O)O | active
CCC(=O)NC[C@H](Cc1ccc(OCCc2nc(-c3ccccc3)oc2C)cc1)N/C(C)=C\C(=O)c1ccc(C(F)(F)F)cc1 | inactive
CCCCc1oc2ccccc2c1C(=O)c1cc(I)c(OCCN(CC)CC)c(I)c1.Cl | inactive
Cc1cc(-c2nnc(N)o2)nn1C | inactive
CC(=O)OC1CC(OC(C)=O)C2(C)C(CC(OC(C)=O)C3(C)C4=CC(=O)OC(c5ccoc5)C4(C)CCC32)C1(C)C (stereo not drawn) | inactive
CC(C)NC(=O)N(C)C[C@H]1Oc2ccc(NS(=O)(=O)c3ccc(F)cc3)cc2CC(=O)N([C@H](C)CO)C[C@H]1C | inactive
O=C(C[C@@H]1CC[C@H]2[C@@H](COC[C@@H](O)CN2C(=O)Nc2cc(Cl)cc(Cl)c2)O1)N1CCOCC1 | active
Cc1noc(C)c1S(=O)(=O)N(C)C[C@@H]1Oc2ccc(NC(=O)NC(C)C)cc2CC(=O)N([C@@H](C)CO)C[C@@H]1C | inactive

SMILES | growth inhibition call
C[C@H](CO)N1C[C@H](C)[C@H](CN(C)S(=O)(=O)c2ccccc2)Oc2ccc(NS(C)(=O)=O)cc2CC1=O | inactive
CC(=O)O | inactive
C[N+](C)(C)CCCCNC(=O)[C@H]1C[C@H]2C(=O)N[C@@H](CCCC[N+](C)(C)C)C(=O)N2[C@H]1c1ccc(O)cc1 | inactive
O=C(O)c1cn(C2CC2)c2cc(N3CCC(O)(COc4ccc(N5C[C@H](CO)OC5=O)cc4F)CC3)c(F)cc2c1=O | inactive
C[C@@H]1CN([C@@H](C)CO)C(=O)c2cccc(NC(=O)C3CCCCC3)c2O[C@@H]1CN(C)C(=O)Nc1ccc(C(F)(F)F)cc1 | active
O=C(N[C@H]1C=C[C@H](CC(=O)N2CCOCC2)O[C@@H]1CO)c1ccc2c(c1)OCO2 | inactive
COc1ccc(NC(=O)Nc2ccc3c(c2)C(=O)N([C@@H](C)CO)C[C@@H](C)[C@H](CN(C)Cc2ccncc2)OCCCC[C@@H](C)O3)cc1 | inactive
CN(C)C(=O)CN1CCn2cc(Cn3cncn3)nc2C1 | inactive
C[C@@H]1CCCCO[C@@H](CN(C)C(=O)Nc2ccc(F)cc2)[C@H](C)CN([C@H](C)CO)C(=O)c2cc(NS(=O)(=O)c3ccc(F)cc3)ccc2O1 | inactive
O=C(c1cccnc1)N1C[C@H]2[C@@H](c3ccccc31)[C@H](CO)N2C(=O)CN1CCOCC1 | inactive
C[C@@H]1CN([C@@H](C)CO)C(=O)Cc2cc(NC(=O)Nc3ccccc3)ccc2O[C@@H]1CN(C)Cc1ccc(C(F)(F)F)cc1 | inactive
COc1ccc(CN(C)C[C@@H]2OCCCC[C@@H](C)Oc3ccc(NC(=O)Nc4ccc(C(F)(F)F)cc4)cc3C(=O)N([C@@H](C)CO)C[C@@H]2C)cc1 | inactive
C[C@@H]1CN([C@H](C)CO)C(=O)c2cc(NC(=O)CCN3CCOCC3)ccc2O[C@H]1CN(C)C(=O)Nc1ccc2c(c1)OCO2 | inactive
COCC(=O)Nc1ccc2c(c1)[C@H]1C[C@H](CC(=O)N3CCOCC3)O[C@H](CO)[C@H]1O2 | inactive
C[C@@H]1CCCCO[C@@H](CN(C)C(=O)CCCN(C)C)[C@H](C)CN([C@@H](C)CO)C(=O)c2cc(NC(=O)Nc3ccc(F)cc3)ccc2O1 | inactive
Cc1noc(C)c1NC(=O)N(C)C[C@@H]1Oc2c(NC(=O)c3ccncc3)cccc2C(=O)N([C@@H](C)CO)C[C@H]1C | inactive
COCC1=C(C(=O)OC(C)OC(=O)OC(C)C)N2C(=O)C(NC(=O)C(=NOC)c3csc(N)n3)C2SC1 (stereo not drawn) | inactive
NC(C(=O)NC1C(=O)N2C(C(=O)O)=C(Cl)CSC12)c1ccccc1 (stereo not drawn) | active
COc1ccc(NC(=O)Nc2ccc3c(c2)C(=O)N([C@H](C)CO)C[C@H](C)[C@@H](CN(C)S(=O)(=O)c2ccccc2)OCCCC[C@H](C)O3)cc1 | inactive
CN1CCN(c2c(F)cc3c(=O)c(C(=O)O)cn(CCF)c3c2F)CC1 | active
NCC1OC(OC2C(N)CC(N)C(OC3OC(CO)C(O)C(N)C3O)C2O)C(O)C(O)C1O.O=S(=O)(O)O (stereo not drawn) | inactive
COCC(=O)N(C)C[C@@H]1Oc2cc(C#CCN(C)C)ccc2S(=O)(=O)N([C@H](C)CO)C[C@@H]1C | inactive
